TLR4 MyD88 comp: blocks binding of human TLR4 to MyD88. O00206+Q99836. HeLa CL3-4 TLR4/MyD88 BLA complementation, FRET ratio. inhibition, % at 8.4 µM. 0.18% of 200,000 active. AID 861; in the data active means inhibition above about 25%;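 further: 0% = vehicle and 100% = reference inhibitor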
TLR9-MyD88 inh: TLR9-MyD88 interaction inhibition | 0.21% of 340,000 active | CHO BLA complementation TLR9-MyD88, CCF4 FRET ratio | inhibition, % at 4.98 µM | Q9NR96+Q99836;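 active means inhibition above the mean over all tested compounds plus 3 SD, cut at about 21% in these data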;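 further: 0% = DMSO only wells and 100% = clavulanate BLA inhibitor control wells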
NOD2-RIPK2 inh: inhibitors of human NOD2-RIPK2 interaction; CHO BLA complementation NOD2-RIPK2, CCF4 ratio; inhibition, % at 4.98 µM; 0.38% of 360,000 active; AID 624267; in the data active means inhibition above about 21%;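 further: 0% = vehicle only and 100% = reference blocker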
Target sequence (O43353 whole entry, looked up): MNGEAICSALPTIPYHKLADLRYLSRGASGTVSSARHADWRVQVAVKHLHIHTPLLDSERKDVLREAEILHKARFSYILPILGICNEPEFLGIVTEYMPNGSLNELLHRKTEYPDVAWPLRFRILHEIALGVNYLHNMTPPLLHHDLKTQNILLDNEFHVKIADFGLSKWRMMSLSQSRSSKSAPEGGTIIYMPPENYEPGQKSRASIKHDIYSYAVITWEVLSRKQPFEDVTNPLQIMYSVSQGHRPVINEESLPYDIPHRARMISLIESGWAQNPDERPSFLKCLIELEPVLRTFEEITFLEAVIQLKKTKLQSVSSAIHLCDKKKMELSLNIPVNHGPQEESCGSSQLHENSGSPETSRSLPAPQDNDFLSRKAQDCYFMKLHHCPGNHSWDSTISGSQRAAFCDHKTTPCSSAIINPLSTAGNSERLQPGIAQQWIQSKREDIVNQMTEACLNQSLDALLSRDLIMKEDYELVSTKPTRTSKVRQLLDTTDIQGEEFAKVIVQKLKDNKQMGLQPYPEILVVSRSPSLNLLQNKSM
ABHD5-PLIN5 inh: ABHD5-PLIN5 protein interaction inhibition. Q00G26+Q8WTS1. Split G. princeps luciferase complementation, luminescence, 4 h. inhibition, % at 4 µM. 0.78% of 360,000 active. AID 602281;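 active means inhibition above the mean inhibition across every tested compound plus 3 SD, cut at about 22% in these data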;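 further: 0% = DMSO only wells and the 100% control is not disclosed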
ABHD5-PLIN5 conf: ABHD5-PLIN5 interaction inhibition, confirmed; shares compounds with ABHD5-PLIN5 inh; biochemical ABHD5-PLIN5 interaction, luminescence; inhibition, % at 4 µM; 67% of 2,200 active; AID 651612; in the data active means inhibition above about 23%;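 further: 0% = DMSO vehicle wells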
HNF4 counter: HNF4 split-luciferase signal hit, counter-screen; AID 651674; shares compounds with ABHD5-PLIN5 inh; 77% of 2,200 active; HNF4 dimerization, luminescence, biochemical; inhibition, % at 4 µM;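 active means mean inhibition across replicate wells exceeding the computed hit threshold, cut at about 13% in these data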;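 further: light from luciferase halves that rejoin when HNF4 fusion proteins dimerize; 0% = DMSO only wells and the 100% control is not given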
Starred values were filed as active, the others as inactive. Sampled rows, rich in hits. Any-hit rate of the full collection: about 1.2%.

Results for Cc1ccc(C(=O)Nc2nc(-c3ccco3)c(-c3ccco3)s2)o1 ?
TLR9-MyD88 inh: -5.7; NOD2-RIPK2 inh: -4.9; ABHD5-PLIN5 inh: 27.9*; ABHD5-PLIN5 conf: 16.6; HNF4 counter: 16.9*

Results for Nc1ccc2c(c1)C(O)c1cccc(C(=O)O)c1-2 (stereo not drawn) ?
TLR9-MyD88 inh: 1.1; NOD2-RIPK2 inh: -1.7; ABHD5-PLIN5 inh: -1.6

What do the screens show for `Cc1ccc(C(=O)C(C(=O)/C=C/c2ccccc2)=C2SCCCS2)cc1`?
TLR4 MyD88 comp: 6.0; TLR9-MyD88 inh: 1.8; NOD2-RIPK2 inh: 4.6; ABHD5-PLIN5 inh: 30.8*; ABHD5-PLIN5 conf: 66.3*; HNF4 counter: 50.4*

How did COc1ccc(NC(=O)C2Cc3c(-c4cccc(C(N)=O)c4)ccnc3O2)cc1 (stereo not drawn) do in these assays?
NOD2-RIPK2 inh: 5.8; ABHD5-PLIN5 inh: -1.8

Results for N#C/C(=C\c1ccc(N2CCOCC2)o1)c1nc2ccccc2[nH]1 ?
TLR4 MyD88 comp: 1.4; TLR9-MyD88 inh: 8.5; NOD2-RIPK2 inh: 2.8; ABHD5-PLIN5 inh: 23.9*; ABHD5-PLIN5 conf: 29.1*; HNF4 counter: 50.6*

What do the screens show for `CCCC(=O)N1CCCC(c2cc(C(=O)NCc3ccccc3)no2)C1` (stereo not drawn)?
NOD2-RIPK2 inh: 4.4; ABHD5-PLIN5 inh: -5.3

How did COc1ccc(NC(=O)c2sc3nc(-c4cccnc4)ccc3c2N)cc1OC do in these assays?
TLR9-MyD88 inh: -4.2; NOD2-RIPK2 inh: -14.2; ABHD5-PLIN5 inh: 1.5

What do the screens show for `O=C1Nc2ccc(Cl)cc2/C1=C/C1CC=CCC1` (stereo not drawn)?
TLR4 MyD88 comp: -8.6; TLR9-MyD88 inh: -0.9; NOD2-RIPK2 inh: -3.4; ABHD5-PLIN5 inh: 30.1*; ABHD5-PLIN5 conf: 54.8*; HNF4 counter: 38.9*

How did Cc1ccc(SC(CC(=O)c2ccc(C)cc2)C(=O)O)cc1 (stereo not drawn) do in these assays?
TLR4 MyD88 comp: -18.6; TLR9-MyD88 inh: -5.2; NOD2-RIPK2 inh: 9.5; ABHD5-PLIN5 inh: 69.0*; ABHD5-PLIN5 conf: 29.1*; HNF4 counter: 73.1*

How did O=[N+]([O-])c1ccc(N=Nc2ncc[nH]2)cc1 do in these assays?
TLR9-MyD88 inh: 11.5; NOD2-RIPK2 inh: -3.8; ABHD5-PLIN5 inh: 29.9*; ABHD5-PLIN5 conf: 57.5*; HNF4 counter: 52.1*

What do the screens show for `N#CC(=Cc1ccc(O)cc1)C(N)=C(C#N)C#N`?
TLR9-MyD88 inh: 5.9; NOD2-RIPK2 inh: -17.6; ABHD5-PLIN5 inh: 0.9

Results for Cc1ccc(C(=O)CC(C(=O)O)n2cnc([N+](=O)[O-])n2)cc1 (stereo not drawn) ?
TLR4 MyD88 comp: 7.6; TLR9-MyD88 inh: -4.5; NOD2-RIPK2 inh: 9.6; ABHD5-PLIN5 inh: 55.4*; ABHD5-PLIN5 conf: 28.6*; HNF4 counter: 58.2*

What do the screens show for `Cc1nc([N+](=O)[O-])c(Br)n1CC(=O)c1ccc(Cl)cc1`?
TLR4 MyD88 comp: 6.7; TLR9-MyD88 inh: -3.3; NOD2-RIPK2 inh: 15.4; ABHD5-PLIN5 inh: 26.6*; ABHD5-PLIN5 conf: 31.1*; HNF4 counter: 25.6*

Results for COC(=O)/C=C/S(=O)(=O)c1ccc(NC(C)=O)cc1 ?
TLR4 MyD88 comp: -13.1; TLR9-MyD88 inh: 6.1; NOD2-RIPK2 inh: 7.6; ABHD5-PLIN5 inh: 76.2*; ABHD5-PLIN5 conf: 86.5*; HNF4 counter: 107.0*

Results for O=C(/C=C/c1ccc(O)c(O)c1)c1ccc(S(=O)(=O)N2CCCCCC2)cc1 ?
TLR4 MyD88 comp: -8.5; TLR9-MyD88 inh: -1.8; NOD2-RIPK2 inh: 3.4; ABHD5-PLIN5 inh: 32.0*; ABHD5-PLIN5 conf: 69.6*; HNF4 counter: 67.5*

Results for Cn1cnc([N+](=O)[O-])c1S(=O)(=O)c1cccc(Cl)c1 ?
TLR4 MyD88 comp: 7.8; TLR9-MyD88 inh: 0.4; NOD2-RIPK2 inh: 14.9; ABHD5-PLIN5 inh: 60.7*; ABHD5-PLIN5 conf: 64.0*; HNF4 counter: 93.5*

How did Cc1ccc(C(=O)/C=C/c2ccc(Br)cc2)o1 do in these assays?
TLR4 MyD88 comp: 12.0; TLR9-MyD88 inh: -11.4; NOD2-RIPK2 inh: 5.9; ABHD5-PLIN5 inh: 52.5*; ABHD5-PLIN5 conf: 85.4*; HNF4 counter: 60.8*

What do the screens show for `O=C(CCc1nnc(COc2ccccc2)o1)NCc1ccc(Cl)s1`?
TLR4 MyD88 comp: 3.4; TLR9-MyD88 inh: 5.0; NOD2-RIPK2 inh: 0.2; ABHD5-PLIN5 inh: 7.8

What do the screens show for `CCOc1ccc(S(=O)(=O)NCCC(=O)NCC(c2ccc(OC)cc2)N2CCCCC2)cc1` (stereo not drawn)?
TLR9-MyD88 inh: -0.3; NOD2-RIPK2 inh: 11.2; ABHD5-PLIN5 inh: -3.8

How did Cc1cc(/C=C2\SC(=Nc3ccccc3)NC2=O)c(C)n1-c1ccc(S(N)(=O)=O)cc1 do in these assays?
TLR4 MyD88 comp: 4.2; TLR9-MyD88 inh: -2.1; NOD2-RIPK2 inh: 6.9; ABHD5-PLIN5 inh: 28.5*; ABHD5-PLIN5 conf: 6.8; HNF4 counter: 7.0

Results for COc1cc(OC)c(OC)cc1/C=C/c1cc(C(F)(F)F)[nH]c(=O)n1 ?
TLR4 MyD88 comp: -5.2; TLR9-MyD88 inh: 3.7; NOD2-RIPK2 inh: 2.0; ABHD5-PLIN5 inh: 4.6

How did Cc1cccc(S(=O)(=O)Nc2nc3ccccc3nc2NCc2ccco2)c1 do in these assays?
TLR4 MyD88 comp: 9.2; TLR9-MyD88 inh: -9.6; NOD2-RIPK2 inh: -0.2; ABHD5-PLIN5 inh: 1.2

Results for CN1CCN(CCCNC(=O)c2ccc(/C=C3\Sc4ccccc4N(Cc4ccccc4F)C3=O)cc2)CC1 ?
TLR4 MyD88 comp: 12.8; TLR9-MyD88 inh: 14.6; NOD2-RIPK2 inh: 16.1; ABHD5-PLIN5 inh: 32.7*; ABHD5-PLIN5 conf: 5.2; HNF4 counter: -6.2

How did O=C(NCCN1CCOCC1)c1ccc(/C=C2\Sc3ccccc3N(Cc3ccccc3F)C2=O)cc1 do in these assays?
TLR9-MyD88 inh: -10.8; NOD2-RIPK2 inh: 1.4; ABHD5-PLIN5 inh: 8.4

What do the screens show for `CCOc1ccc(S(=O)(=O)N2CCCC(C(=O)N3CCOCC3)C2)cc1C` (stereo not drawn)?
TLR9-MyD88 inh: -0.9; NOD2-RIPK2 inh: -1.3; ABHD5-PLIN5 inh: -4.0

How did COc1ccc(-c2sc(Nc3ccccc3)n[n+]2-c2ccc(F)cc2)cc1Br do in these assays?
TLR9-MyD88 inh: -3.2; NOD2-RIPK2 inh: -18.1; ABHD5-PLIN5 inh: 5.5

What do the screens show for `O=C1S/C(=C\C=C\c2ccco2)C(=O)N1c1ccccc1`?
TLR4 MyD88 comp: -9.6; TLR9-MyD88 inh: -8.5; NOD2-RIPK2 inh: -5.1; ABHD5-PLIN5 inh: 37.1*; ABHD5-PLIN5 conf: 28.2*; HNF4 counter: 36.3*

How did O=C(COC(=O)C1CC1)NCCNC(=O)COC(=O)C1CC1 do in these assays?
TLR9-MyD88 inh: -5.8; NOD2-RIPK2 inh: -2.3; ABHD5-PLIN5 inh: 85.9*; ABHD5-PLIN5 conf: 5.4; HNF4 counter: 1.4

How did Cc1ccc(S(=O)(=O)N(C)C)cc1NC(=O)COC(=O)Cc1ccsc1 do in these assays?
TLR9-MyD88 inh: -3.0; NOD2-RIPK2 inh: -7.4; ABHD5-PLIN5 inh: -7.7

Results for CCCC(=O)Nc1nnc(SCC(=O)Nc2ccc(OCC)cc2)s1 ?
TLR9-MyD88 inh: 5.1; NOD2-RIPK2 inh: -4.2; ABHD5-PLIN5 inh: 1.4

How did CC(C)C[C@H](NC(=O)NCc1ccc(F)cc1)C(=O)O do in these assays?
TLR9-MyD88 inh: 5.6; NOD2-RIPK2 inh: 2.5; ABHD5-PLIN5 inh: 5.5

Compound activity deposited in PubChem BioAssay by The Scripps Research Institute Molecular Screening Center.
